From PubChem BioAssay
Hits are enriched below; roughly 8% of the tested compounds scored in any of these assays.
FMDV antiviral – blocks foot and mouth disease virus; Potency, µM (series often up to 57.9 µM), for inactives: at the highest dose activity change, negative = inhibition, most hits filed as inhibitors; 410,000 tested, 1.2% active; FMDV antiviral cell-based qHTS; AID 1159524; calls by dose curve; tested in HEK293T cells; further: read-out not given here; potency means the concentration at half of the fitted maximal effect; on the % scale 0 is the no-effect control and ±100 the full control effect; nearly all actives have a fitted effect of over 45% in size
HCMV inh – human cytomegalovirus inhibition; HFF cells, HCMV-luciferase reporter, 72 h; hits give low values; activity change, negative = inhibition, % at 57.5 µM; 410,000 tested, 4.5% active; in the data active means activity change below about -60%; inconclusive means no clear call, values can overlap the other calls; inactive means above about -39%; further: on the % scale 0 is the no-effect control and ±100 the full control effect
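After 16 h attachment at 37C, HFF cells received test compound and HCMV-luciferase (1 PFU/cell); reporter luminescence read 72 h later, data normalized against buffer-only and known inhibitor Salinomycin.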
SARS PLpro yeast – inhibitors of SARS-CoV papain-like protease in yeast. 330,000 tested, 0.19% active. S. cerevisiae expressing SARS-CoV PLpro, growth rescue. Potency, µM (highest dose often 32.9 µM), for the others: top-dose activity, positive = growth rescue, usual class: activators. AID 485353; calls by dose curve; further: potency means the concentration at half of the fitted maximal effect; 0% is about no effect; nearly all actives have a fitted effect of over 55% in size
LASV entry inh – Lassa virus entry inhibition | Lassa virus pseudotype entry inhibition, cell reporter | Potency, µM (doses to about 37.9 µM), inactives show at the top dose activity change, negative = inhibition, most hits filed as inhibitors | 300,000 tested, 1.2% active | AID 540256; calls by dose curve; tested in HEK293 cells; further: potency means the concentration at half of the fitted maximal effect; on the % scale 0 is the no-effect control and ±100 the full control effect; nearly all actives have a fitted effect of over 50% in size
Marburg entry inh – inhibitors of Marburg virus binding or cell entry; Marburg virus pseudotyped entry inhibition, cell reporter; Potency, µM (series often up to 37.8 µM), inactives show at the top dose activity change, negative = inhibition, most hits filed as inhibitors; 300,000 tested, 1.8% active; calls by dose curve; tested in HEK293 cells; further: potency means the concentration at half of the fitted maximal effect; on the % scale 0 is the no-effect control and ±100 the full control effect
HCV inh – blocks hepatitis C virus | Huh7.5.1 HCVcc-Cre infection, luciferase reporter, 44 h | 340,000 tested, 3.4% active | Potency, µM (series often up to 41.8 µM), inactives show at the top dose activity change, negative = inhibition, usual class: inhibitors | AID 651820; active means well fitted inhibition curve with a large enough effect; inconclusive means small, poorly fitted or top-dose-only effect, or another doubt; inactive means no such curve, though single readings can be large or run the other way; further: potency means the concentration at half of the fitted maximal effect; on the % scale 0 is the no-effect control and ±100 the full control effect
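Cells (1,000/well) were plated 4 h before compound, then infected with HCVcc-Cre virus (~0.5 moi). After 44 h further culture, infection was read as luciferase luminescence following a 15 min substrate incubation at room temperature.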
* = called active by the depositor; u = inconclusive; x = no result shown; + = active, no number; [ ] = dose if it differs, or a comment.

SMILES | FMDV antiviral | HCMV inh | SARS PLpro yeast | LASV entry inh | Marburg entry inh | HCV inh
Cc1nc(NCc2ccco2)c2c3c(sc2n1)CCC3 | u | -70.3* | -8.9% | -2.9% | u | -15.1%
Cc1cc(Nc2cccc(Cl)c2)nc2ccc(NC(=O)COc3ccc(Cl)cc3)cc12 | -18.4% | -106.1* | x | -2.8%[46.1 µM] | x | x
COC(=O)[C@@H]1C[C@@H](NC(=O)c2cnsn2)CN1Cc1ccc(Cl)cc1 | 3.0% | x | x | x | x | x
Cc1cccc(NC(=O)c2cc(NC(=O)C3CCCCC3C(=O)O)ccc2N2CCOCC2)c1 (stereo not drawn) | 13.7% | -6.5 | -3.0% | 11.6% | 1.9% | x
Cc1cccn2c(=O)cc(COc3cccc(NC(=O)COc4ccccc4)c3)nc12 | -11.3% | u | x | -0.3%[46.1 µM] | x | x
CCCOc1ccc(C(F)(F)F)cc1NC(=O)CCc1c(C)noc1C | -20.6% | 0.0 | 0.3% | x | x | 7.08µM*
CCc1ccccc1NC(=O)CN1CCCN(Cc2cc(C)ccc2C)S1(=O)=O | u | 0.0 | x | -1.8%[46.1 µM] | x | x
CCN1/C(=C/c2ccc3ccccc3[n+]2CC)C=Cc2ccccc21 | u | -104.1* | -32.3% | 5.62µM* | 3.55µM* | 4.47µM*
COC(=O)c1ccc(-n2c(C)cc(C(=O)COC(=O)C3=COCCO3)c2C)cc1 | -16.0% | -66.1* | -3.0% | 14.0%[46.1 µM] | 0.0%[46.1 µM] | 9.3%
COc1ccc(/C=C/C(=O)NC(C)CCc2ccccc2)cc1 (stereo not drawn) | 6.8% | -60.2* | -29.5% | -5.4% | 17.1% | -2.1%
CC(C)(Oc1ccc(Cl)cc1)C(=O)NCCN1C(=O)S/C(=C/c2cccnc2)C1=O | u | u | -18.5% | -15.4% | -41.3% | 11.9%
COC12C(COC(N)=O)C3=C(C(=O)C(C)=C(N)C3=O)N1CC1C2N1C (stereo not drawn) | -10.0% | -104.9* | 4.1% | x | x | u
CC(=O)N1CCC(=NNc2ccc(S(=O)(=O)N3CCOCC3)cc2[N+](=O)[O-])CC1 | -4.2% | -27.4 | 4.3% | u | 16.3% | u
COC(=O)c1c(C)noc1-c1ccc(Cl)cc1 | 5.5% | -63.8* | -8.1% | x | x | 21.9%
CCOc1ccccc1CNC(=O)C1CCN(c2nn3cc(-c4ccc(F)cc4)nc3s2)CC1 | 33.4% | + | x | 14.0%[46.1 µM] | x | x
Cc1ccc(C)c(NC(=O)/C(C#N)=C/c2cn(CC(=O)NCc3ccco3)c3ccccc23)c1 | -7.7% | -99.5* | 1.8% | -17.1% | u | u
CCCCCn1c(CN2CCN(Cc3ccccc3)CC2)nc2c1c(=O)[nH]c(=O)n2C | 0.0% | -68.6* | -0.8% | 3.8% | 11.2% | -2.4%
O=C(CCNS(=O)(=O)c1ccc2c(c1)CCN2C(=O)C1CC1)Nc1ccc(OC(F)(F)F)cc1 | -2.0% | -6.8 | x | u | x | x
CCc1ccccc1N(CC)C(=O)CCc1nc(-c2ccc(C)cc2)no1 | -9.1% | -29.9 | -20.5% | 10µM* | u | u
COc1ccc(C)c2sc(N(CCCN(C)C)C(=O)c3ccc(S(=O)(=O)N4CCc5ccccc5C4)cc3)nc12 | u | -97.8* | x | u | u | u
CC1(C)Cc2ccccc2C2=NNC(=O)C2=N1 | u | -101.6* | -1.7% | u | u | u
CCCNC(=O)OC[C@H]1O[C@H](CCO/N=C(\C)CCC(=O)OC[C@H]2O[C@H](C#Cc3ccccc3)C=C[C@@H]2Oc2ccc(C)cc2)C=C[C@@H]1Oc1ccc(OC)cc1 | x | x | x | x | -28.6%[14.2 µM] | x
CN1C(=O)C(CC(=O)Nc2ccc(F)cc2)N(CCCc2ccccc2)C1=S (stereo not drawn) | u | u | -12.4% | u | 11.2µM* | -17.0%
Brc1ccc2ncnc(Nc3ccc(N4CCOCC4)cc3)c2c1 | u | -82.2* | -7.3% | u | u | u
CCN1CCN(c2cc(C)c3cc(NC(=O)c4cc(OC)c(OC)c(OC)c4)ccc3n2)CC1 | -3.1% | -7.0 | x | -24.2%[46.1 µM] | x | x
SMILES | FMDV antiviral | HCMV inh | SARS PLpro yeast | LASV entry inh | Marburg entry inh | HCV inh
CCn1ccc2cc(S(=O)(=O)N3CCCN(C(=O)NCCOC)CC3)ccc21 | -8.4% | 7.6 | x | 14.8%[46.1 µM] | x | x
COC(=O)c1c(OCc2ccccn2)cc(=O)n2c1CCN(Cc1cccc(C(F)(F)F)c1)CC2 | -15.0% | x | x | x | x | x
Cc1ccc2sc(N(CCCN(C)C)C(=O)c3ccc(S(=O)(=O)N4CCc5ccccc5C4)cc3)nc2c1C | -4.3% | -16.4 | 2.7% | 1.2% | u | u
COCCNC(=O)c1cc2cc3ccc(OC)cc3nc2o1 | 27.9% | 20.6 | 6.4% | x | x | 8.7%
COc1ccccc1Nc1nc(NCC(C)C)nc(N)c1[N+](=O)[O-] | u | -84.7* | -0.8% | -6.3% | 2.6%[46.1 µM] | u
CC(C)(C)c1cc(C(c2cccnc2)N2CCN(CCO)CC2)cc(C(C)(C)C)c1O (stereo not drawn) | x | -102.2* | -32.8% | u | u | 10µM*
COc1ccc([C@@H]2[C@@H](C(=O)N3CCOCC3)CC(=O)N2C(=O)C2CC2)cc1 | x | 11.4 | x | x | x | x
CCCCOc1ccc(-n2nc(C)cc2C)nn1 | 17.7% | -82.4* | -4.3% | 30.0% | 16.3% | 8.5%
O=C(NCCNC(=O)c1cccnc1)c1cccnc1 | -12.8% | x | x | x | x | x
COc1ccc2c3c([nH]c2c1)[C@H](CO)N(C(=O)C1CCCC1)CC31CCN(C(=O)c2ccncc2)CC1 | x | -17.9 | x | x | x | x
Cc1ccc(CNC(=O)Nc2nnc([C@@H]3C[C@H](O)[C@@H](CO)O3)s2)cc1 | -13.1% | 0.0 | x | x | x | x
COc1ccc(/C=C/C(=O)c2cc(Cl)cc(Cl)c2O)c(OC)c1 | 1.6% | u | 2.2% | 0.1% | -0.4% | u
CCO[C@H]1[C@H](NC(=O)c2cccnc2)c2ccccc2C12CCN(C(=O)c1ccoc1)CC2 | -6.3% | x | x | x | x | x
Cc1ccc(SC(C)C(=O)Nc2ccccc2C(=O)N2CCOCC2)cc1 (stereo not drawn) | -26.7% | 9.9 | -1.8% | 0.4% | 1.8% | -11.9%
CC(C)CNc1nc(N)c([N+](=O)[O-])c(N2CCCCCC2)n1 | -22.3% | -99.0* | -2.2% | -27.9%[46.1 µM] | u | u
O=C(COc1ccccc1-c1ccccc1)NCCN1C(=O)S/C(=C\c2cccnc2)C1=O | 31.6µM* | -3.8 | -12.1% | -10.5% | -50.7% | 0.3%
O=C1c2oc3ccccc3c(=O)c2C(c2cccc(O)c2)N1Cc1ccc(F)cc1 (stereo not drawn) | -15.7% | 4.4 | x | -4.3%[46.1 µM] | -8.3%[46.1 µM] | x
NC(=S)NN=C1CCCCCCCCC1 | -24.9% | -35.4 | x | -0.8% | -12.1% | -21.9%
COc1ccc(-c2coc3c(C(=O)Nc4cc(OC)c(OC)c(OC)c4)cccc23)c(C)c1 | u | -64.9* | x | x | x | x
